HT1080NT lethal – qHTS for induction of synthetic lethality in tumor cells producing 2HG: qHTS for the HT-1080-NT fibrosarcoma cell line | Potency, µM (titrated, usually from 46.1 µM), inactives show at the highest dose activity, negative = less viability, actives largely listed as cytotoxic | HT-1080-NT fibrosarcoma viability, CellTiter-Glo ATP luminescence, 48 h | hit rate 1.6% among 360,000 | AID 686970, 2013;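 further: NT is the 2HG producing partner of a matched IDH1 knockdown line; potency means the concentration at half of the fitted maximal effect; 0% = DMSO-treated cells and -100% = media-only wells without cells; nearly all actives have a fitted effect of over 55% in size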
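Fibrosarcoma NT cells, 750 per well in 5% FBS RPMI, were exposed to compound for 48 hours. Viability: CellTiter-Glo luminescence.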
12-LOX inh – Primary qHTS assay for inhibitors of human arachidonate 12S-lipoxygenase (ALOX12): Round 2. Potency, µM (top dose mostly 108 µM), for inactives: at the top dose activity change, negative = inhibition, actives largely listed as inhibitors. hit rate 1.1% among 580,000. Polyunsaturated fatty acid lipoxygenase ALOX12 (Homo sapiens), P18054. purified 12hLO, xylenol orange hydroperoxide absorbance; further: potency means the concentration at half of the fitted maximal effect
Target sequence (P18054 whole entry, looked up): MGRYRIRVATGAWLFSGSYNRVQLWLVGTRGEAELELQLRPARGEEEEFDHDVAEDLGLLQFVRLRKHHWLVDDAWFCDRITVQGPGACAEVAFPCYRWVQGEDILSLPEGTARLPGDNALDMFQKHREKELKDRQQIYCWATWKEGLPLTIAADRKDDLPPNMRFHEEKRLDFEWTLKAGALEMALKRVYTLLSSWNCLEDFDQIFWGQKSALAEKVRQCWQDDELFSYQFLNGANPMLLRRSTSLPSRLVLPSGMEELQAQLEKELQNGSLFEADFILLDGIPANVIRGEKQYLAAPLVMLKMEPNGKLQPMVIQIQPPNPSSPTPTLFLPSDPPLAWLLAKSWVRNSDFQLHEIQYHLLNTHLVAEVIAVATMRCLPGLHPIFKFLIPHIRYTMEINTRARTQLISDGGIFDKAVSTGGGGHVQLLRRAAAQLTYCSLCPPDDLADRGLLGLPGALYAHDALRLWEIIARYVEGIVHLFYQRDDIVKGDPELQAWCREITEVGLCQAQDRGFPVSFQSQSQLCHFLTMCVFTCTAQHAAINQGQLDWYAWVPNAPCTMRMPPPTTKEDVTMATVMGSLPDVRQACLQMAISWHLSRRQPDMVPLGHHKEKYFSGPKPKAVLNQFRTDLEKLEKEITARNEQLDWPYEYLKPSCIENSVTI
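Purified human 12hLO (150 nM final) in 25 mM Hepes, 0.01% Triton X-100, pH 7.0 was preincubated 15 min at room temperature with compound. Then 40 uM arachidonic acid was added, 30 min. Hydroperoxide was read by Fe-XO absorbance ratio 573/405 nm.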
TDP1 cell noCPT – qHTS for Inhibitors of human tyrosyl-DNA phosphodiesterase 1 (TDP1): qHTS in cells in absence of CPT. hit rate 15% among 420,000. DT40 Tdp1-/- hTDP1 cells, no CPT, ATP luminescence, 48 h. Potency, µM (highest dose often 46.2 µM), without a hit: top-dose activity change, negative = growth inhibition, most hits filed as inhibitors; further: potency means the concentration at half of the fitted maximal effect; nearly all actives have a fitted effect of over 55% in size
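Growth kinetics read by CellTiter-Glo luminescence after ≥48 hr at 37 °C. Cells: DT40 Tdp1-/- stably carrying human TDP1, 400 per well, compound exposure in the absence of CPT (DMSO vehicle).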
HT1080 IDH1KD tx – qHTS for induction of synthetic lethality in tumor cells producing 2HG: qHTS for the HT-1080-IDH1KD cell line. HT-1080 IDH1 knockdown viability, ATP luminescence, 48 h. Potency, µM (doses to about 46.1 µM), for inactives: at the highest dose activity, negative = toxicity, actives largely listed as cytotoxic. hit rate 2% among 360,000. AID 686971, 2013;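 further: potency means the concentration at half of the fitted maximal effect; 0% = DMSO wells and -100% = cell-free medium wells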
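Using the IDH1-knockdown HT-1080 line run in the same batch and compound series as the NT line, viability after 48 h at 37 °C was determined by CellTiter-Glo luminescence and expressed as % activity.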
TDP1 cell CPT – qHTS for Inhibitors of human tyrosyl-DNA phosphodiesterase 1 (TDP1): qHTS in cells in presence of CPT | hit rate 12% among 420,000 | chicken DT40 Tdp1-/-;hTDP1 cells + 20 nM CPT, ATP luminescence, 48 h | Potency, µM (doses to about 46.2 µM), for the others: at the top dose activity change, negative = growth inhibition, actives largely listed as inhibitors; further: potency means the concentration at half of the fitted maximal effect; nearly all actives have a fitted effect of over 55% in size
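Chicken DT40 Tdp1-/- cells stably complemented with human TDP1 were seeded at 400 cells/well in medium containing 20 nM camptothecin, exposed to pin-transferred compounds, and grown at 37 °C for at least 48 hr. Viability was read as ATP luminescence.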
IL-1B inflam inh – qHTS for Inhibitors of Inflammasome Signaling: IL-1-beta AlphaLISA Primary Screen. THP-1 LPS/ATP IL-1B secretion, AlphaLISA, 16 h; active compounds read low. activity change, % at 57.5 µM. hit rate 4.7% among 360,000. AID 743279, 2014; in the data active means activity change below about -50%; inconclusive means mostly about -30% to -49%
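THP-1 cells pretreated 1 hr with compounds (up to 57.5 uM final), then stimulated with LPS (250 ng/mL final) plus ATP (1.25 mM final); secreted IL-1B measured by AlphaLISA after 16 hr, decreased signal indicating inhibition.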
* = called active by the depositor; i = inactive; ? = inconclusive; . = no result given; [ ] = remark or other dose. Many of the other results were omitted from the sample, so hits are more common in it than they were. Unless noted, the call rests on the fitted dose curve; in most records, active means well fitted curve in the direction sought with a large enough effect; inconclusive means small, poorly fitted or top-dose-only effect, or another doubt; inactive means no such curve, though single readings can be large; an effect the other way counts as inactive or inconclusive. Unless noted, on the % scale 0 is the no-effect control and ±100 the full control effect.

SMILES	HT1080NT lethal	12-LOX inh	TDP1 cell noCPT	HT1080 IDH1KD tx	TDP1 cell CPT	IL-1B inflam inh
CCOC(=O)N1CCN(C(=O)CSCC(=O)Nc2nc(-c3ccccc3)cs2)CC1	-7%	3%	?	-15%	21µM*	-8
O=c1cc(NCCCO)c2ccccc2o1	5%	7%	6%	6%	1%	5
CCNC(=O)/C=C/c1ccc(C(=O)OC)cc1	.	30%	.	.	.	.
Cc1cnc2c(c1SCCN1CCOCC1)c(=O)n(C)c(=O)n2C	.	-22%	.	.	.	.
CCN(c1ccccc1)S(=O)(=O)c1ccc(NC(=O)c2nc(SC(C)C)ncc2Cl)cc1	.	-17%	18µM*	.	21µM*	.
CC(C)c1nccc(-c2c(-c3ccccc3)ncn2CCCN2CCOCC2)n1	.	17%	.	.	.	.
COc1cc(C2C3=C(CCCC3=O)Nc3ccc4ncccc4c32)ccc1O (stereo not given)	?	-17%	6.5µM*	6.5µM*	6.5µM*	11
COc1ccc(C(=O)NC(=S)NCc2ccco2)cc1Br	-15%	22µM*	?	-25%	?	i
Cc1ccc(S(=O)(=O)CCC(=O)OC(C)c2nnc(-c3cccs3)o2)cc1 (stereo not given)	0%	305%	-7%	11%	-7%	8
O=[S+]([O-])(c1ccccc1)N1Cc2ccccc2CC2(CCCN2Cc2ccncc2)C1 (stereo not given)	.	-1%[6.33 µM]	.	.	.	.
Cc1c(Cc2ccccc2)sc(/N=C/c2c(O)ccc3ccccc23)c1C(N)=O	?	.	?	?	23µM*	19
CC(O)CNCCCOc1ccccc1OCc1ccccc1 (stereo not given)	-7%	-17%	?	-16%	-3%	-52*
CCN(CC)c1cc(C)c2cc(NC(=O)c3cccc(F)c3)ccc2n1	.	-21%	23µM*	.	?	.
CCCN1CNc2c(c(=O)[nH]c(=S)n2CCc2ccc(C)cc2C)C1	14%	.	?	2%	?	.
C(=C\c1ccccc1)/C=N/Nc1nc2ccccc2[nH]1	?	?	7.3µM*	?	7.3µM*	54
Cc1cc(N2CCN(Cc3nc(C(C)(C)C)no3)CC2)nc(C(C)C)n1	.	0%	.	.	.	.
C[n+]1ccc(/C=C/c2ccc([N+](C)(C)C)cc2)c2ccccc21	.	.	0.16µM*	.	0.14µM*	.
Cc1ccc(-n2c(N)c(C(=O)NCc3ccco3)sc2=S)cc1	-14%	?	-29%	-17%	?	-58*
CC(NC(=O)C1CCN(C(=O)Nc2ccccc2)CC1)c1ccccc1 (stereo not given)	-5%	-11%	-3%	0%	-3%	-3
COc1ccccc1N1C(N)=NC(N)=NC12CCCCC2	-1%	14%	?	0%	10%	34
C=CCOC(=O)N1CCC2CC1c1c(-c3ccc(C(F)(F)F)cc3)cccc12 (stereo not given)	?	-9%	?	?	23µM*	40
O=C1CCN(C(=O)C2CCCC2)CCCC(C(=O)N2CCN(c3ccccn3)CC2)CCN1 (stereo not given)	.	23%	.	.	.	.
CC1(C)N=c2ccc([N+](=O)[O-])c(N)c2=[N+]1[O-]	?	-36%	21µM*	-25%	15µM*	78
CN(C)c1ccc(/C=C2\SC(=S)N(Nc3ncc(C(F)(F)F)cc3Cl)C2=O)cc1	?	-18%	8.2µM*	?	8.2µM*	-5
COc1ccc(OC)c(CNc2ncc(-c3ccc(F)cc3)n2C)c1	3%	4%	?	-1%	?	-18
SMILES	HT1080NT lethal	12-LOX inh	TDP1 cell noCPT	HT1080 IDH1KD tx	TDP1 cell CPT	IL-1B inflam inh
COc1ccccc1NC(=O)/C(N=Nc1ccc(C)c(S(=O)(=O)Nc2ccccc2Cl)c1)=C(\C)O	2%	-4%	18µM*	3%	18µM*	8
CCN(CCCNC(=O)c1cc2cc3ccc(C)cc3nc2s1)c1ccccc1	.	-27%	26µM*	.	?	.
COc1ccc(C(=O)NC(=S)NCc2ccco2)cc1OC	-16%	?	?	-1%	-28%	-17
CCC(=NNC(=O)c1ccc2c(c1)nc(C)n2CC)c1cc(F)ccc1O	-6%	0%	12µM*	?	13µM*	81
COc1cc2cc(C(=O)N/N=C/c3ccccc3Cl)[nH]c2cc1OC	0%	0%	23µM*	-3%	?	-58*
O=C(NCC1CC1)c1cc2c(c(-c3cccc(-c4ccccc4F)c3)n1)[C@@H](CCO)N(C(=O)CC1CC1)C2	21µM*	-7%	?	?	21µM*	-59*
CCN(CC)c1cc(C)c2cc(NC(=O)c3ccc(F)cc3Cl)ccc2n1	.	-17%	?	.	?	.
CC(=O)N1c2c(cc(Br)cc2S(=O)(=O)NCc2ccccc2Cl)CC1C (stereo not given)	.	-23%	?	.	?	.
COc1ccc2c(C)c(CC(=O)NCCCN3CCCC3=O)c(=O)oc2c1OC	.	0%	.	.	.	.
O=C(Nc1cccc(C(F)(F)F)c1)C1CCN(c2nnc(-n3cccc3)s2)CC1	.	-23%	21µM*	.	?	.
O=c1c2c3c(nn2ccn1Cc1cc(=O)n2ccccc2n1)CCCC3	.	15%	.	.	.	.
COc1cc(-c2cnc3c(NC=O)cc(-c4ccccc4Cl)cn23)cc(OC)c1OC	?	?	1µM*	?	0.82µM*	126
COc1cc(CCc2ccccc2)c(C(=O)O)c(O)c1C/C=C(/C)CCC=C(C)C	?	?	16µM*	?	?	35
CN(Cc1ccccc1)C1CCOC2(CCN(C(=O)c3ccsc3)CC2)C1 (stereo not given)	.	45%	.	.	.	.

Screening results: PubChem, National Center for Advancing Translational Sciences (NCATS)
